The source made the active and inactive calls. Unless noted, how the calls were made is not given here.
Columns and labels:
[1] = system: XIP peptide (Xip251-270) binding; experiment: XIP fragment 251-270 binding compounds – biochemical, small-molecule microarray, fluorescence 635/667 nm, 0.1 µg/mL protein, primary screen (AID 1182); conditions: fluorescent protein binding, 635 nm, higher = more signal, called active from +8 up or from −8 down
[2] = system: XIP peptide (Xip251-270); experiment: compounds binding XIP fragment 251-270 – biochemical, small-molecule microarray, fluorescence 635/667 nm, 0.5 µg/mL protein, primary screen (AID 1183); conditions: fluorescence 635 nm, higher = more signal
[3] = blood-stage malaria parasite viability loss – strain 3D7, DAPI fluorescence, 100 nL, primary screen (AID 1184);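 further: parasites grown inside human red blood cells in medium with human serum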; conditions: P. falciparum 3D7 growth, 3 d, higher = more signal
[4] = target: Homeobox protein Hox-A13 (Mus musculus) (UniProt Q62424); experiment: disruptors of Hoxa13 oligonucleotide interaction – biochemical, fluorescence polarization, labeled oligonucleotide, primary screen (AID 1185); conditions: Hoxa13:DNA binding, 15 min, higher = more signal, called active from +8 up or from −8 down
Chain of Homeobox protein Hox-A13 (Mus musculus) (Q62424 whole entry, looked up): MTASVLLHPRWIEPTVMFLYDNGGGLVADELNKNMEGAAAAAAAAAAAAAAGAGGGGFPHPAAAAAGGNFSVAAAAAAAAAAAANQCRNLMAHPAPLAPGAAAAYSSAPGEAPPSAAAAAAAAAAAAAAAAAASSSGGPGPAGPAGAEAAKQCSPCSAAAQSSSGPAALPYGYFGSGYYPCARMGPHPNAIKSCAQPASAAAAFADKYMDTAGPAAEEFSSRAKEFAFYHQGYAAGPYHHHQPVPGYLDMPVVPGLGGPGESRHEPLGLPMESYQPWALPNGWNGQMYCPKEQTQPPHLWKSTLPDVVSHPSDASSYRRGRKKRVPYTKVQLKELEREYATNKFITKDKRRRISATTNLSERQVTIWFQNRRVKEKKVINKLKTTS

[5] = blockers of DNA damage checkpoint Chk1 activation – imaging, HeLa, hydroxyurea, phospho-Chk1 antibody, percent positive cells, primary screen (AID 1186); conditions: hydroxyurea-induced phospho-Chk1 immunofluorescence imaging, higher = more signal
[6] = blockers of DNA damage checkpoint Chk1 activation – imaging, HeLa, hydroxyurea, phospho-Chk1 nuclear intensity, primary screen (AID 1187); conditions: hydroxyurea-induced phospho-Chk1 immunofluorescence imaging, higher = more signal

SMILES | composite z-score [1] | composite z-score [2] | z-score [3] | z-score [4] | z-score [5] | z-score [6]
COC(=O)C[C@H]1O[C@]2(C(=O)N(C)c3ccccc32)[C@@H](C)[C@@H]1[Si](C)(C)F | -0.0066 (inactive) | 0.181 | 0.522 | -1.19 (inactive) | 0.23 (inactive) | 0.843 (inactive)
O=C1C2C=CC(C(O)c3cccc4ccccc34)N(Nc3ccccc3F)C2C(=O)N1c1ccccc1 (stereo not given) | 1.09 (inactive) | 0.871 | 0.71 | -3.52 (inactive) | 0.228 (inactive) | 0.807 (inactive)
O=C(NCCN1CCOCC1)[C@@H]1c2ccccc2C(=O)N(C2CCCCC2)[C@H]1c1ccc(CO)cc1 | -0.403 (inactive) | 0.0759 | -1.23 | -4.02 (inactive) | -0.389 (inactive) | -0.611 (inactive)
C=CCC(OC(C)=O)[C@@H]1[C@@H](N(Cc2ccc(-c3ccccc3)cc2)C(=O)Cc2ccc(OC)cc2)c2cc(OCCCO)ccc2N1C(=O)Cc1ccc2ccccc2c1 (stereo not given in full) | 1.46 (inactive) | -0.282 | -0.874 | -1.62 (inactive) | 0.802 (inactive) | 0.325 (inactive)
COCCOC(=O)N1C(=O)[C@@]2(c3cc(C#CC4(O)CCCCCC4)ccc31)[C@H](c1ccc(OCCO)cc1)N1[C@H](c3ccccc3)[C@H](c3ccccc3)OC(=O)[C@H]1[C@@H]2C(=O)N1CCN(c2ncccn2)CC1 | 0.647 (inactive) | 0.61 | -2.06 | 0.253 (inactive) | -0.0615 (inactive) | 0.22 (inactive)
COCCOC(=O)N1C(=O)[C@@]2(c3cc(C#CCCO)ccc31)[C@H](C(=O)N1CCCCCCC1)[C@H]1C(=O)O[C@H](c3ccccc3)[C@H](c3ccccc3)N1[C@@H]2c1ccc(OCCO)cc1 | 1.29 (inactive) | 0.666 | -1.5 | -11 (active) | -0.201 (inactive) | 0.0919 (inactive)
COC(=O)[C@@]1(Cc2ccc(OC)cc2)[C@H]2c3cc(C(=O)N4CCCC4)n(Cc4ccc(O)c(OC)c4)c3C[C@H]2CN1C(=O)c1ccccc1 | 1.29 (inactive) | 0.575 | -1.65 | -4.69 (inactive) | 0.449 (inactive) | 0.27 (inactive)
COCCOC(=O)N1C(=O)[C@@]2(c3cc(C#CCC(C(=O)OC)C(=O)OC)ccc31)[C@H](c1ccccc1OCCO)N1[C@H](c3ccccc3)[C@H](c3ccccc3)OC(=O)[C@H]1[C@@H]2C(=O)NC[C@H](O)c1ccccc1 | 1.42 (inactive) | 0.705 | -2.31 | -1.77 (inactive) | -0.0638 (inactive) | -0.19 (inactive)
O=C1C[C@@](C(=O)NCC(F)(F)F)(c2ccc([N+](=O)[O-])cc2)[C@@H](c2ccc(CO)cc2I)N1C1CCCCC1 | 0.469 (inactive) | 0.778 | -1.26 | -4.99 (inactive) | -0.171 (inactive) | 0.187 (inactive)
C=C[C@H](CO[Si](CC)(CC)CC)N(Cc1ccc(OC(C)=O)c(OC)c1)S(=O)(=O)c1ccc(Br)cc1 | 1.38 (inactive) | 0.88 | 0.378 | 0.476 (inactive) | -0.528 (inactive) | -0.508 (inactive)
Cc1nc2cc(Br)ccc2c(=O)o1 | 0.312 (inactive) | 0.139 | -0.973 | 0.0804 (inactive) | -0.131 (inactive) | 0.134 (inactive)
COC(=O)[C@@]1(Cc2ccc(OC)cc2)[C@@H]2C(=CC(=O)[C@H]2CC(=O)C(=O)N2CCCC2)CN1C(=O)c1ccccc1 | -0.406 (inactive) | 0.161 | -0.918 | -2.39 (inactive) | -0.0101 (inactive) | -0.277 (inactive)
C=CCC(OC(C)=O)[C@@H]1[C@@H](N(Cc2ccc(-c3ccccc3)cc2)C(=O)c2cccc3ccccc23)c2cc(OCCCO)ccc2N1C(=O)c1ccc(-c2ccccc2)cc1 (stereo not given in full) | -0.299 (inactive) | -0.321 | -2.81 | -1.22 (inactive) | -0.627 (inactive) | -0.234 (inactive)
C#C[C@H](O[Si](C#Cc1ccc(Oc2ccccc2)cc1)(C(C)C)C(C)C)c1ccccc1 | 0.359 (inactive) | -0.418 | -1 | -1.04 (inactive) | 0.179 (inactive) | -0.049 (inactive)
Cc1ccc(S[C@]2(C(=O)NCCCN(C)C)CC(=O)N(Cc3ccccc3C(F)(F)F)[C@@H]2c2ccc(CO)cc2)cc1 | 0.0209 (inactive) | -0.328 | -1.02 | -1.25 (inactive) | -0.0292 (inactive) | 0.135 (inactive)
